According to PubChem BioAssay (EPA / NIEHS):
Inconclusive results are not listed. The source made the active and inactive calls. Rule for the calls, unless noted: active = hit-call score of the fitted dose curve at least 0.9, where 1 is the maximum; inconclusive = response in the unintended direction; inactive = score below 0.9.

Tested on: SRD5A2 (gene 6716)
Test: CCTE_Deisenroth_5AR_NBTE_ratio: CCTE's 5alpha-reductase NanoBRET Target Engagement Assay - Ratio, Deisenroth Lab (AID 2284322; active = hit-call score of the fitted dose curve at least 0.9, where 1 is the maximum; inactive = score below 0.9)
Conditions: actives raise or lower the signal
Outline: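 HEK293T transiently expressing SRD5A2-NanoLuc; cells exposed to chemical (8-point, 10 nM - 29.9 uM) for 5 h total, testosterone tracer added for final 2 h. NanoBRET acceptor/donor ratio (650/460 nm), bidirectional fit vs DMSO.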
With `CCN(CC)CCOc1ccc(C(=C(Cl)c2ccccc2)c2ccccc2)cc1` the outcome was “inactive”.
For `O=C(O)c1[nH]n(-c2ccc(S(=O)(=O)O)cc2)c(=O)c1N=Nc1ccc(S(=O)(=O)O)cc1`, the AC50 was 57.5 µM (active).
For `O=C1c2c(O)cccc2Cc2cccc(O)c21`, the AC50 was 75.5 µM (active).
For `O=C1OC(c2ccc(O)cc2)(c2ccc(O)cc2)c2ccccc21`, the AC50 was 50 µM (active).
With `C/C=C/C=C/C(=O)O` the outcome was “inactive”.
With `CCCCCCCCCCCCCCOS(=O)(=O)O` the AC50 was 26.1 µM (active).
For `CCCCC(CC)COC(=O)CCCCCCCC(=O)OCC(CC)CCCC` (stereo unspecified), the outcome was “inactive”.
For `Cc1c(C)c2c(c(C)c1O)CCC(C)(COc1ccc(CC3SC(=O)NC3=O)cc1)O2` (stereo unspecified), the AC50 was 29.7 µM (active).

Tested on: not listed separately
Test: VALA_TUBHUV_Antagonist_TubuleLength: VALA Sciences human Umbilical Vein Endothelial Tubule Formation (TUBHUV) Antagonism Assay (AID 2284325)
Conditions: not given
Outline: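 HUVEC–HDF co-culture (1:3) pre-grown 3 days with 10 ng/ml VEGF, then 3 days with compound plus VEGF. Fixed, nuclear and CD31 stained; total tubule length by imaging versus 0.1% DMSO; suramin 100 uM positive control.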
With `O=C1OC(c2ccc(O)cc2)(c2ccc(O)cc2)c2ccccc21` the AC50 was 50 µM (active).
In the case of `CCCCC(CC)COP(=O)(OCC(CC)CCCC)OCC(CC)CCCC` (stereo unspecified), the AC50 is reported as 10 µM (active).
With `Nc1nc(Cl)nc2c1ncn2[C@H]1C[C@H](O)[C@@H](CO)O1` the AC50 was 0.703 µM (active).
With `COC(=O)[C@H]1[C@H]2C[C@@H]3c4[nH]c5cc(OC)ccc5c4CCN3C[C@H]2C[C@@H](OC(=O)c2cc(OC)c(OC)c(OC)c2)[C@@H]1OC` the AC50 was 84.3 µM (active).

Tested on: not listed separately
Test: TAMU_PeakParms_SingleDonor1434_Asystole: Texas A&M University (TAMU) 1.5-hr Human Induced Pluripotent Stem Cell (iPSC)-derived Cardiomyocytes Calcium (Ca+2) Flux Assay for Cardiotoxicity: Asystole (quiescence of beating) (AID 2284328)
Conditions: not given
Outline: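 Average Ca2+-flux peak frequency (beats/s) was recorded in single-donor iPSC-derived cardiomyocytes after 90 min exposure (0.2–100 uM final, 0.5% DMSO). Asystole POD set as EC95 against DMSO, no preprocessing.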
For `O=C(O)CC(O)(CC(=O)O)C(=O)O`, the outcome was “inactive”.
With `Nc1nc(=S)c2[nH]cnc2[nH]1` the outcome was “inactive”.
With `CCc1nc(N)nc(N)c1-c1ccc(Cl)cc1` the outcome was “inactive”.
With `COC(=O)[C@H]1[C@H]2C[C@@H]3c4[nH]c5cc(OC)ccc5c4CCN3C[C@H]2C[C@@H](OC(=O)c2cc(OC)c(OC)c(OC)c2)[C@@H]1OC` the outcome was “inactive”.
